PglD DTNB – C. jejuni PglD acetyltransferase inhibitors, primary screen, biochemical, DTNB colorimetric, single point. purified PglD enzyme, DTNB colorimetric CoA detection. UDP-N-acetylbacillosamine N-acetyltransferase PglD (Campylobacter jejuni). hit rate 0.098% among 360,000. inhibition, % at 12.5 µM; in the data active means inhibition above about 16%, passing the limit was not always enough
ARNT TACC3 PPI – disruptors of ARNT/TACC3 protein interaction, primary screen, biochemical, AlphaScreen, single concentration; AID 623870, 2012; AlphaScreen His-ARNT PAS-B/GST-TACC3 binding, luminescence; TACC3 fragment carries E629A point mutation; Transforming acidic coiled-coil-containing protein 3 (Homo sapiens), Q9Y6A5; inhibition, % at 9.99 µM; hit rate 0.66% among 390,000;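 active means mean inhibition of replicates at least 50% and at least half of replicates each reaching 50%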;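 further: 0% = complete ARNT plus TACC3 wells and 100% = ARNT alone without TACC3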
NRP1-CendR mod – modulators of CendR peptide binding to NRP-1, primary screen, biochemical, fluorescence polarization, uHTS | inhibition, % at 25 µM | Neuropilin-1 (Homo sapiens), O14786 | FAM-RPARPAR peptide binding to NRP-1 | hit rate 0.85% among 360,000 | AID 602438, 2012;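 active means inhibition or corrected inhibition above about 18%, plus a signal ratio from 0.5 to 1.5, limit read from the data, passing the limit was not always enough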
PDI turbidity – inhibitors of human PDI, primary screen, biochemical, turbidity, single point, plate reader; hit rate 0.052% among 350,000; PDI insulin aggregation turbidity, A650, 90 min; inhibition, % at 10 µM; AID 588391, 2011;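 active means mean inhibition across replicates of 30% or more, whatever share of single replicates reach that level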
Target sequence (P07237 whole entry, looked up): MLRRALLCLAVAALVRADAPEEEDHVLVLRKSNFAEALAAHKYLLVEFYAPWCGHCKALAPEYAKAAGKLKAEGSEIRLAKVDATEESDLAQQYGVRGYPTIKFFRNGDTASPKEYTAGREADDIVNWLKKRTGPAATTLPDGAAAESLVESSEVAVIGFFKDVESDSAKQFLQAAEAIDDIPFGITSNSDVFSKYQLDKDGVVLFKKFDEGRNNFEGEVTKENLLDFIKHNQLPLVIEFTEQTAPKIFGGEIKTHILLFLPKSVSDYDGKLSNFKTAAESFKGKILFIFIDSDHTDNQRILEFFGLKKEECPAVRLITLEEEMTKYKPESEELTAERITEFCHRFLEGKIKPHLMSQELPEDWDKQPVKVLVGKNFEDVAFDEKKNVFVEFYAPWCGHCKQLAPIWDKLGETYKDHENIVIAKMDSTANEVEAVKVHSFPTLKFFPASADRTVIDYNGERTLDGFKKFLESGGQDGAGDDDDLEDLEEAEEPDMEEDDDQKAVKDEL
ALR inh – inhibitors of human ALR sulfhydryl oxidase, primary screen, biochemical, H2O2 detection, HRP-luminol luminescence, single point | hit rate 3.8% among 290,000 | AID 485317, 2010 | purified ALR, DTT oxidation | inhibition, % (no concentration beside the values);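 active means mean replicate inhibition above about 79%, with every replicate also reaching it, limit read from the data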
ERp5 inh – inhibitors of ERp5-driven insulin aggregation, primary screen, biochemical, turbidity, absorbance 650 nm, single point; Protein disulfide-isomerase A6 (Homo sapiens), Q15084; 90 min; inhibition, % at 9.99 µM; hit rate 0.05% among 350,000;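 active means mean replicate inhibition above about 25%, with every replicate also reaching it, limit read from the data, passing the limit was not always enough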
* hit, by the source's call; ? = inconclusive; · = no result given. The entries come from a sample that favours hits as a whole.

SMILES | PglD DTNB | ARNT TACC3 PPI | NRP1-CendR mod | PDI turbidity | ALR inh | ERp5 inh
Cn1nc2c(c1C(=O)N1CCCC(C(=O)c3cc(F)ccc3F)C1)CCCC2 (centres undefined) | · | · | 53* | 1 | 0 | 2
Cc1cccc(-n2ccc(=O)c(C(=O)Nc3ccc(S(=O)(=O)Nc4onc(C)c4C)cc3)n2)c1 | 1 | -5 | 36* | -1 | -8 | 1
COC(=O)C1=C/c2ccccc2C(C2CC2)N(Cc2ccc(OC)cc2)/C=C\1C(=O)OC (centres undefined) | 50 | 17 | · | · | · | 0
O=C(C[C@@H]1C[C@H]2c3cc(NC(=O)c4ccc5c(c4)OCO5)ccc3O[C@H]2[C@H](CO)O1)NCc1cc(F)ccc1F | 0 | 6 | · | · | · | -11
Cc1oc(-c2ccc(F)cc2)nc1CN(Cc1ccccn1)CC1CCCO1 (centres undefined) | -1 | 50* | -12 | -7 | -3 | -4
S=c1[nH]nc(Cc2noc3ccccc23)n1-c1ccccc1 | 0 | -4 | -2 | 13 | 86* | 3
CCC(=O)N1CC2(CCN(Cc3ccc(Cl)cc3)CC2)c2c(n(C)c3cc(OC)ccc23)[C@H]1CO | · | · | · | · | · | -6
S=c1[nH]nc(-c2ccco2)n1/N=C/c1cccs1 | · | -6 | 1 | 4 | 12 | ·
CN(C)CCN1CC(O)=C(c2nc3ccccc3s2)C1=N | -3 | -1 | -27 | -3 | · | 3
COc1ccc2c(c1OC)CN1CCc3cc4c(cc3[C@@H]1[C@@H]2O)OCO4 | -5 | 4 | 29* | 4 | 4 | ·
Clc1ccc2nc(N3CCCCC3)sc2c1 | · | -5 | -8 | 3 | 14 | 1
CC1SC(=NC(=O)c2ccncc2)NC1=O (centres undefined) | · | -4 | -1 | 3 | 90* | 5
Cc1ccc(N=C2NC(=O)CS2)cc1 | -3 | -7 | -6 | 23 | -2 | ·
O=C(C1CC1)N1C[C@@H]2[C@H](c3ccccc31)[C@H](CO)N2S(=O)(=O)c1ccccc1 | 3 | -11 | · | · | · | ·
CCC(=O)N(C)C[C@H]1Oc2ncc(-c3ccc(C#N)cc3)cc2C(=O)N([C@@H](C)CO)C[C@@H]1C | 2 | -4 | · | · | · | -1
Cc1cccc(C(=O)N2CCCC(Nc3ccc(C)c(C)c3)C2)n1 (centres undefined) | -1 | 3 | 15 | -2 | 99* | 5
COc1cccc(S(=O)(=O)N(C)C[C@H]2Oc3ncc(C#CCN(C)C)cc3C(=O)N([C@@H](C)CO)C[C@H]2C)c1 | 1 | 6 | · | · | · | -3
COc1ccc2c3c(n(C)c2c1)[C@@H](CO)NCC31CCN(C(=O)Nc2ccccc2F)CC1 | · | · | · | · | · | 3
O=C(N[C@@H]1C=C[C@H](CC(=O)N2CCc3ccccc3C2)O[C@H]1CO)C1CC1 | 3 | 7 | · | · | · | 1
Nc1[nH]c(=O)nc(Nc2ccccc2)c1N=O | · | 28* | -6 | 0 | -6 | 7
O=C(N/N=C/c1c(O)ccc2ccccc12)c1cccnc1 | -6 | 59* | -135 | -2 | 17 | 1
O=C(Nc1ccccc1)N1C[C@H]2[C@@H](c3ccccc31)[C@@H](CO)N2C(=O)c1cccnc1 | 2 | 4 | · | · | · | 2
COCCN(C(=O)CNC(=O)c1cccs1)C(C(=O)NC1CCCC1)c1cccs1 (centres undefined) | 2 | · | 19* | 2 | 14 | ·
Cc1nn(C)c(Sc2ccccc2N)c1[N+](=O)[O-] | 3 | 8 | -2 | -6 | 98* | 3
CN(C)CC(=O)Nc1ccc2c(c1)[C@@H]1C[C@H](CC(=O)NCc3cc(F)ccc3F)O[C@@H](CO)[C@@H]1O2 | 1 | -1 | · | · | · | 0
SMILES | PglD DTNB | ARNT TACC3 PPI | NRP1-CendR mod | PDI turbidity | ALR inh | ERp5 inh
COc1ccc(-n2c(SCC(=O)Nc3ccccc3C)nc(O)c(Cc3ccccc3)c2=O)cc1 | 1 | 21 | 6 | 1 | 88* | -3
CC(=O)Nc1ccccc1-c1nnc(SCc2ccccc2Cl)[nH]c1=O | 8 | -6 | -18 | 5 | 99* | ·
CO[C@@H](CN(C)C(=O)c1cc(Cl)cc(Cl)c1)[C@@H](C)CN(C(=O)Nc1ccc(F)cc1)[C@@H](C)CO | 3 | 3 | · | · | · | -3
CCCCNc1c(-c2ccc(OC)c(Sc3ccc(OC)cc3)c2)nc2cnccn12 | 4 | -22 | -32 | 0 | -2 | 6
COc1cccc(NC(=O)CSc2nc3c(c(=O)n2C)SC(C)C3)c1 (centres undefined) | 3 | -4 | -10 | 7 | 99* | 4
OC[C@H]1[C@@H](c2ccccc2)C2(CN(Cc3nccs3)C2)N1CCC(F)(F)F | · | · | · | · | · | -8
O=C([C@H]1[C@H](CO)[C@H]2Cn3c(ccc(-c4ccccc4F)c3=O)[C@@H]1N2C(=O)C1CCC1)N1CCOCC1 | 1 | 0 | · | · | · | 2
COc1ccc(CNc2nc3ccccc3n2CCN2CCCCC2)c(OC)c1 | -3 | 5 | 8 | -7 | 69 | ·
COCC(=O)Nc1ccc2c(c1)[C@@H]1C[C@H](CC(=O)NCc3ccccc3F)O[C@@H](CO)[C@@H]1O2 | 1 | -3 | · | · | · | 2
COc1ccc(Nc2cc(C)c3ccc(O)cc3n2)cc1 | · | 4 | 8 | 6 | 99* | 2
CC(C)NC(=O)N1[C@H](CO)[C@@H]2c3ccccc3N(C(=O)C3CCC3)C[C@@H]21 | 0 | -3 | · | · | · | 0
C=CCn1c(SCC(=O)c2ccc(O)c(O)c2)nnc1-c1cccc(C)c1 | 9 | 3 | -70 | 0 | 70 | -3
Cc1ccc(NC(=O)CCC(=O)N/N=C/c2ccc(O)cc2)cc1 | · | · | -1 | -8 | 95* | -1
Cn1cccc1/C=N/n1c(-c2ccc(Cl)cc2Cl)n[nH]c1=S | · | · | 17 | -6 | 97* | ·
CN(C)c1ccc(/C=N/NC(=O)CCc2c[nH]c3ccccc23)cc1 | · | 1 | 3 | ? | 98* | 2
O=C(NC1Cc2ccccc2C1)[C@H]1[C@H](CO)[C@H]2Cn3c(cccc3=O)[C@H]2N1C(=O)C1CCC1 | 0 | 2 | · | · | · | -1
COCC(=O)Nc1ccc2c(c1)OC[C@@H](C)N(Cc1ccccc1F)C[C@@H](C)[C@H](OC)CN(C)C2=O | 1 | -3 | · | · | · | -2
CC1=C(C(=O)N2CCCCCC2)CC(CC(=O)NCCN2CCOCC2)C(=O)N1Cc1ccccc1 (centres undefined) | 3 | · | 29* | · | · | 7
O=C(Nc1ccccc1)N1C[C@@H]2[C@H](c3ccccc31)[C@@H](CO)N2Cc1ccc(F)cc1 | 1 | 4 | · | · | · | 4
C/C(=N\Nc1ccc(Cl)cc1)c1ccccn1 | -6 | 2 | -8 | -4 | 100* | ·
Cc1oc(-c2ccc(F)cc2)cc1-c1nn2c(-c3ccoc3C)nnc2s1 | 9 | -6 | -53 | 6 | 97* | ·
COc1cc(/C=N/Nc2nc3ccccc3o2)cc(OC)c1O | -3 | 13 | -1 | 5 | 99* | ·

Screens as filed in PubChem BioAssay.
